Tau fluor cs: Counterscreen qHTS for Inhibitors of Tau Fibril Formation, Fluorescence Polarization | Potency, µM (highest dose often 57.7 µM), for the others: at the highest dose activity change, negative = decrease | 0.93% of 280,000 active | tau K18 P301L Alexa594 fluorescence, heparin fibrillization | AID 1463, 2008; note: nearly all actives have a fitted effect of over 55% in size
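Human K18 P301L tau (15 uM unlabeled plus 0.24 uM Alexa 594-labeled, final) in 100 mM sodium acetate pH 7 was mixed with compound and 20 uM heparin and incubated 6 hr at 37 C.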
Gal4-VP16 FLuc: VP16 counterscreen qHTS for inhibitors of ROR gamma transcriptional activity | Drosophila S2 Gal4-VP16 UAS-luciferase, luminescence, 20 h | Potency, µM (titrated, usually from 53.6 µM), for the others: at the highest dose activity, negative = inhibition, most hits filed as inhibitors | 3.5% of 310,000 active;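 note: Gal4-VP16 expression switched on by copper sulfate through the metallothionein promoter; nearly all actives have a fitted effect of over 50% in size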
Tau fibril ThT: qHTS for Inhibitors of Tau Fibril Formation, Thioflavin T Binding; AID 1460, 2008; recombinant tau K18 P301L, heparin-induced fibrillization, ThT fluorescence; 2.1% of 270,000 active; Potency, µM (highest dose often 57.4 µM), for the others: top-dose activity, negative = inhibition, actives largely listed as inhibitors; note: nearly all actives have a fitted effect of over 55% in size
Target sequence (P10636 561-689 P618L limits assumed): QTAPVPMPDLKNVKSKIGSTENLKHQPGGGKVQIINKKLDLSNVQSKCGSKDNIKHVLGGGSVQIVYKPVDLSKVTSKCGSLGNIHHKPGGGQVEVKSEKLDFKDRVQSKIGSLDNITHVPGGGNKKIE
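Fibril formation assay: tau K18 P301L at 15 uM with trace Alexa 594 label, heparin inducer 20 uM, pH 7 sodium acetate buffer, 37 C for 6 hr; endpoint ThT signal.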
Tau FP inhib: qHTS for Inhibitors of Tau Fibril Formation, Fluorescence Polarization; Microtubule-associated protein tau (Homo sapiens), P10636; K18 P301L tau heparin fibrillization, Alexa594 FP, 6 h; Potency, µM (doses to about 57.7 µM), for the others: at the highest dose activity, negative = inhibition, hits mostly inhibitors; 0.39% of 280,000 active; AID 1468, 2008; note: nearly all actives have a fitted effect of over 55% in size
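Human K18 P301L fragment (15 uM unlabeled plus 0.24 uM Alexa 594-labeled) in 100 mM sodium acetate pH 7 with compound, aggregation induced by 20 uM heparin for 6 hr at 37 C. ThT (30 uM) added for 1 hr, then Alexa 594 FP read.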
RORgamma inh: qHTS for inhibitors of ROR gamma transcriptional activity. Drosophila S2 Gal4-RORgamma UAS-luciferase reporter, 20 h. Potency, µM (doses to about 53.6 µM), for the others: top-dose activity change, negative = inhibition, usual class: inhibitors. 5.4% of 310,000 active; note: nearly all actives have a fitted effect of over 60% in size
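Drosophila S2 cells stably expressing Gal4-DBD/mouse RORγ fusion under metallothionein promoter plus UAS-luciferase; compound 1 h, then 700 uM CuSO4 induction for 20 h at ambient temperature; inhibition read as reduced luminescence.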
Numbers without * were called inactive; ? = inconclusive; . = not tested or not shown; [ ] = remark or other dose. Compounds with a hit are over-represented: about 7.3% of the library has one in this group of screens. Calls come from the whole dose curve; as a rule, active = well fitted curve in the direction sought with a large enough effect; inconclusive = small, poorly fitted or top-dose-only effect, or another doubt; inactive = no such curve, though single readings can be large; an effect the other way counts as inactive or inconclusive. % is set by controls: 0 for no effect and ±100 for the full control effect; potency is the fitted concentration of half-maximal effect.

SMILES	Tau fluor cs	Gal4-VP16 FLuc	Tau fibril ThT	Tau FP inhib	RORgamma inh
Oc1ccc(/C=N/N2CCN(C3c4ccccc4-c4ccccc43)CC2)c(O)c1	12.6µM*[quencher]	-19.6%	-18.2%	?	5.1%
Cc1ccc(/C=N/NC(=O)c2cccc3ccccc23)o1	.	?	.	.	0.0%
CCN1CCC[C@@H](OC(=O)C(c2ccccc2)c2ccccc2)C1	.	-4.3%[17 µM]	.	.	26.1%[2.98 µM]
COc1ccccc1NC(=S)NCc1cccs1	2.8%	-27.3%	-0.6%	-1.4%	?
Cc1cc(C=C2C(=O)c3ccccc3C2=O)c(C)n1-c1cccc(C(=O)O)c1	-21.0%	-1.2%	15.8µM*	-5.5%	-5.6%
COc1ccccc1-c1ccc(=O)n(CC(=O)NC2CCc3ccccc32)n1 (configuration not stated)	-1.8%	?	-17.4%	-4.9%[2.34 µM]	3.55µM*
C=COc1ccc(N2C(=O)c3ccccc3OC2C)cc1 (configuration not stated)	.	-2.9%	.	.	-0.4%[1.91 µM]
Cc1ccc(NS(=O)(=O)c2ccc(Cl)c(C(=O)Nc3cccc(C(=O)O)c3)c2)cc1	.	-4.4%	.	.	-10.6%
Cn1c(=N)n(CC(=O)C(C)(C)C)c2ccccc21	-3.2%	?	-7.5%	-3.2%	11.2µM*
O=C1C2C3C=CC(C3)C2C(=O)N1/N=C/c1cc(Br)cc([N+](=O)[O-])c1O (configuration not stated)	-14.6%	-5.1%	7.94µM*	-2.1%	?
O=C(O)c1cccc(N/N=C/c2ccc(F)c(F)c2)c1	-5.6%	1.7%	?	2.3%	-16.3%
COc1cccc(-n2cc(C(=O)Nc3ccccc3C(N)=O)c3ccccc3c2=O)c1	-12.9%	.	-6.1%	-0.1%	.
O=C(NNC(=O)C12CC3CC(CC(C3)C1)C2)c1ccccn1	-8.3%	4.47µM*	-7.5%	?	0.501µM*
Cc1ccc2nc(NC(=O)c3cc(-c4ccco4)nc4ccccc34)sc2c1	-29.8%	?	?	-2.9%	17.8µM*
CCC(=O)N1CCc2cc(Br)cc(S(=O)(=O)NCCc3ccc(C)cc3)c21	-14.1%	.	-7.3%	1.8%	.
COc1cccc(-c2nc(CS(=O)(=O)CC(=O)NCc3ccc(C)cc3)c(C)o2)c1	-26.1%	.	?	-6.7%	.
NS(=O)(=O)c1ccc(Nc2nc(-c3ccc(F)cc3)cs2)cc1	15.8µM*[quencher]	-13.1%	?	12.1%	28.1%
COc1cccc(/C=N/NC(=O)C(=O)NCc2ccco2)c1O	-6.2%	6.31µM*	-11.5%	-9.6%	3.98µM*
O=C(NC(=S)N1CCN(C2CCCCC2)CC1)c1ccccc1	-6.5%	3.16µM*	-1.0%	5.8%	0.891µM*
Cc1nc2nc(SCC(=O)c3ccc([N+](=O)[O-])cc3)[nH]c2cc1Br	-28.5%	?	?	1.5%	2.51µM*
CCOC(=O)C(NC(=O)CC)(Nc1ccccc1)C(F)(F)F (configuration not stated)	-8.6%	-2.2%	?	-5.6%	-1.2%
Fc1ccccc1CNc1ccc(Cl)cc1	-5.9%	14.2%	2.3%	12.4%	31.2%
COc1cc2c(cc1C1NC(=S)NC(C)=C1C(N)=O)CCCC2 (configuration not stated)	6.4%	-2.2%	2.6%	-5.6%	2.82µM*
O=[N+]([O-])c1ccc2c(c1)C(O)n1nc(-c3ccc(Cl)cc3Cl)nc1S2 (configuration not stated)	-17.5%	?	?	-1.0%	11.2µM*
O=C1OC(Nc2cc(Br)cc3cccnc23)c2ccccc21 (configuration not stated)	-8.3%	11.2µM*	-15.9%	7.4%	?
O=C(Nc1nc2cc3c(cc2s1)OCO3)C1=COCCO1	-13.8%	3.98µM*	?	-10.1%	4.47µM*
COc1cccc(CN(C(=O)c2oc3cc(C)ccc3c2C)C2CCS(=O)(=O)C2)c1 (configuration not stated)	-17.5%	.	-14.4%	7.8%	.
CCC(CO)NC(=O)C(=O)Nc1c2c(nn1-c1ccc(F)cc1)CSC2 (configuration not stated)	-14.1%	.	?	-7.5%	.
CCCC(O)c1nc2ccccc2n1CCCOc1ccc(Cl)cc1 (configuration not stated)	0.8%	.	7.4%	-8.6%	.
COCCN1C(=O)N[C@@H](c2cccc(F)c2)C(C(=O)OC)=C1C	-18.2%[11.6 µM]	-14.7%	-15.2%[11.5 µM]	-1.9%[11.6 µM]	-2.6%
